Test results: PMC7862700, “An all-to-all approach to the identification of sequence-specific readers for epigenetic DNA modifications on cytosine”

How the values were obtained:
Experiment in all cases: DAPPL (digital affinity profiling via proximity ligation, sequencing); 10 mM Tris-HCl pH 7.5, 50 mM NaCl, 1 mM DTT, 4% glycerol, room temperature, 30 min; GST-TFs on glutathione beads, 16-mer random dsDNA library, 0.1% formaldehyde crosslink after washing; high values mean tight binding
Conditions in all cases: protein: recombinant; tags: N-terminal GST; dsDNA, one strand shown
FLI1 = molecular target: T1, FLI1 (Homo sapiens, UniProt Q01543 1-452)
T1 sequence: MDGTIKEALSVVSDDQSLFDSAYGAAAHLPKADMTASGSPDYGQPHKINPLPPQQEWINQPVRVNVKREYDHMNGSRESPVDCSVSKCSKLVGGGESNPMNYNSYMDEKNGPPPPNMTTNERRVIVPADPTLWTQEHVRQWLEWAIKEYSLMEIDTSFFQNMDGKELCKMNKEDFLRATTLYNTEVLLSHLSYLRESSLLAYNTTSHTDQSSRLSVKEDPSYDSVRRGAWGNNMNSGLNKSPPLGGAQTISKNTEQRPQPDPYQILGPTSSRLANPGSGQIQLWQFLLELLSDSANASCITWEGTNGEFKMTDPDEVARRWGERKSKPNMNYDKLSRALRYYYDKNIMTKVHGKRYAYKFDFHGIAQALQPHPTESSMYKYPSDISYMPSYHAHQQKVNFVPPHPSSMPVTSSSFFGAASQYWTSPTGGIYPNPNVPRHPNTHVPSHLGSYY
In short: (§1)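 Binding signal is each hexamer's read frequency for a factor divided by its frequency in the tag-only sample. The factors were GST-fused human transcription factors from yeast, captured on glutathione beads, DNA-barcoded and pooled with that sample. Pools were incubated with 200 nmole of a random double-stranded 16-mer DNA library in Tris/NaCl/DTT/glycerol buffer at room temperature for 30 min, then washed, crosslinked with 0.1% formaldehyde, proximity-ligated with BsaI/T4 ligase (1 h, 37 °C), PCR-amplified and sequenced on an Illumina NextSeq500.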

ELK1 = molecular target: T2, ELK1 (Homo sapiens, UniProt P19419 1-428)
T2 sequence: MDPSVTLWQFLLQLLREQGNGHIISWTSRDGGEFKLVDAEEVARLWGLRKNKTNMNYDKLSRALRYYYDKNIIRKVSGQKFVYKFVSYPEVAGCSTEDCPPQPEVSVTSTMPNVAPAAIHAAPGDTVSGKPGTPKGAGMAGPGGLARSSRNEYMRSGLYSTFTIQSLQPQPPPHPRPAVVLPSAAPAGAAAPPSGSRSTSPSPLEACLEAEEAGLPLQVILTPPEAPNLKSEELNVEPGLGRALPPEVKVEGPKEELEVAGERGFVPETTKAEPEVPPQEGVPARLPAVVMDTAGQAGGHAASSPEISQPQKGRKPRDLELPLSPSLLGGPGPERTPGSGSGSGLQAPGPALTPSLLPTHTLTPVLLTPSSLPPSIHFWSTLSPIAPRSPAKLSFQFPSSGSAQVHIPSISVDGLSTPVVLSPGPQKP
In short: as §1

GABPA = molecular target: T3, GABPA (Homo sapiens, UniProt Q06546 1-454)
T3 sequence: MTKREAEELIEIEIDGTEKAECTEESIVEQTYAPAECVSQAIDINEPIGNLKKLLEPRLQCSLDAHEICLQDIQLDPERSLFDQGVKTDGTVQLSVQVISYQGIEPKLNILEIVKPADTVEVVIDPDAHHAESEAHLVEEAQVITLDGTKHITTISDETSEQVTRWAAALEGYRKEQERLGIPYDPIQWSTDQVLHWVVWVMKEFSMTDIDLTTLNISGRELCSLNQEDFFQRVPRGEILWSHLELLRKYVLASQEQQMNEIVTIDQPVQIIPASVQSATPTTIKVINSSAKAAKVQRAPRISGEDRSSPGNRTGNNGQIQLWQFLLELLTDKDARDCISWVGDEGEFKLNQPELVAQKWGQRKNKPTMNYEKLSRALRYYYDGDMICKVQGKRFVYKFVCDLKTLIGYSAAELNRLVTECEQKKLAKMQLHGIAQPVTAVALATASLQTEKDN
In short: as §1

ERG = molecular target: T4, ERG (Homo sapiens, UniProt P11308 1-479)
T4 sequence: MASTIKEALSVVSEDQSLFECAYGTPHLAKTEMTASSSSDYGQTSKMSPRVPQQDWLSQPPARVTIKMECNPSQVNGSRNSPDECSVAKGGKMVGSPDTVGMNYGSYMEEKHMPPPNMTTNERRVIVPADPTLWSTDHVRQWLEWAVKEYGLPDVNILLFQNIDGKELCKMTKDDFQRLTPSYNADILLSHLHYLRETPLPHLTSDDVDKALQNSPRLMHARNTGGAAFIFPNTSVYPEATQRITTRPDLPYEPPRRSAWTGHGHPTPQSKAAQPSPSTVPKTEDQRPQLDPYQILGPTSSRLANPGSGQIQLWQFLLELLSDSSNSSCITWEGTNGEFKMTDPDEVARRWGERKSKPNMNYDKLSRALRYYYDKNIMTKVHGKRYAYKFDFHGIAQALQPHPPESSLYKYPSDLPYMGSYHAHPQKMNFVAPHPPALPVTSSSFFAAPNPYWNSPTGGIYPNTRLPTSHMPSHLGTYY
In short: as §1

ELF1 = ELF1 (Homo sapiens, UniProt P32519 1-619)
Chain of ELF1 (P32519 whole entry): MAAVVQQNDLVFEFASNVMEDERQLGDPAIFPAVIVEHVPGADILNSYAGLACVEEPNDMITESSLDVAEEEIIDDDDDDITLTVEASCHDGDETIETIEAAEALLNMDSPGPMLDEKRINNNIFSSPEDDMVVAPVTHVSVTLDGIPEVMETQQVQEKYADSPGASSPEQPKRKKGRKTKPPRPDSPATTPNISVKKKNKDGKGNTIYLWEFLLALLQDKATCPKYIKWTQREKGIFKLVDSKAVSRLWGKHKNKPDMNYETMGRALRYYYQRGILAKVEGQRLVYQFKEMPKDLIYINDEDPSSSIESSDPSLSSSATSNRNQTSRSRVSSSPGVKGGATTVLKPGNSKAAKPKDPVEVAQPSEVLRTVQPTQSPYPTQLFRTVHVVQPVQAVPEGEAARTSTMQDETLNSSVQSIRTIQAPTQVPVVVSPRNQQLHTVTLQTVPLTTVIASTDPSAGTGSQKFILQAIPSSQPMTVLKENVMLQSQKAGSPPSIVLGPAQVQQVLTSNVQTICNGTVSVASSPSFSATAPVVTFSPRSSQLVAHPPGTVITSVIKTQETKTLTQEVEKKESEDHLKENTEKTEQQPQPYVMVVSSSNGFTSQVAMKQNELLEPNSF
In short: as §1

EHF = molecular target: T5, EHF (Homo sapiens, UniProt Q9NZC4 1-300)
T5 sequence: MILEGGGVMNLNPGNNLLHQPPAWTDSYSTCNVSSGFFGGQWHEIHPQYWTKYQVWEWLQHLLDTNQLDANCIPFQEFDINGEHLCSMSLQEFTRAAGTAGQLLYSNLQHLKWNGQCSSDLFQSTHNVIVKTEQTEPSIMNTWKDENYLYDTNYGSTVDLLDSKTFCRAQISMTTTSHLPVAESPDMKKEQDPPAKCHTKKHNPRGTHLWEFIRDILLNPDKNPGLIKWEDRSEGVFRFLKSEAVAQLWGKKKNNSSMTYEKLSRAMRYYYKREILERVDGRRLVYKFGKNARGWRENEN
In short: as §1

SPI1 = SPI1 (Homo sapiens, UniProt P17947 1-270)
In short: as §1

SPIB = SPIB (Homo sapiens, UniProt Q01892 1-262)
Chain of SPIB (Q01892 whole entry): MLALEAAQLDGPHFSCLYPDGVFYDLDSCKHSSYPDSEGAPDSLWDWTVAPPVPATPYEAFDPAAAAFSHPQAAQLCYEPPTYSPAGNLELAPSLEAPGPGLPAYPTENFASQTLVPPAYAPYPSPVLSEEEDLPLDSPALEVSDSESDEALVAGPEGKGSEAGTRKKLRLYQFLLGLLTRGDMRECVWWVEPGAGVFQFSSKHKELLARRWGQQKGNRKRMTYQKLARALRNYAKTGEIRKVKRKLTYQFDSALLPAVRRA
In short: as §1

ELK3 = molecular target: T6, ELK3 (Homo sapiens, UniProt P41970 1-407)
T6 sequence: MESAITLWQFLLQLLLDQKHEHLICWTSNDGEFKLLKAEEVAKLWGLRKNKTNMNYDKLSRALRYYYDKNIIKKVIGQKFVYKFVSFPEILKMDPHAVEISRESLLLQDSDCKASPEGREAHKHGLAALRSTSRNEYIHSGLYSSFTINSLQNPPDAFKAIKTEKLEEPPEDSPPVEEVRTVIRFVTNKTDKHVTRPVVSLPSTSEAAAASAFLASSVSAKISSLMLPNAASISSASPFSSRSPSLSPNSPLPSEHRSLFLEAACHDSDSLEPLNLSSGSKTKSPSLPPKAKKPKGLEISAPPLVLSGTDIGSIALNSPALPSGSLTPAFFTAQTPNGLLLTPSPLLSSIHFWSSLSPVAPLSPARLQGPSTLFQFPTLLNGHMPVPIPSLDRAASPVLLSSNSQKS
In short: as §1

Row | Sequence | binding signal (FLI1) | binding signal (ELK1) | binding signal (GABPA) | binding signal (ERG) | binding signal (ELF1) | binding signal (EHF) | binding signal (SPI1) | binding signal (SPIB) | binding signal (ELK3)
1 | TTTATT | 1.36 fold enrichment (6-mer frequency, TF over GST control) | 1.25 fold enrichment (6-mer frequency, TF over GST control) | 1.24 fold enrichment (6-mer frequency, TF over GST control) | 1.26 fold enrichment (6-mer frequency, TF over GST control) | 1.19 fold enrichment (6-mer frequency, TF over GST control) | 1.31 fold enrichment (6-mer frequency, TF over GST control) | 1.25 fold enrichment (6-mer frequency, TF over GST control) | 1.32 fold enrichment (6-mer frequency, TF over GST control) | 1.31 fold enrichment (6-mer frequency, TF over GST control)
2 | AACCGG | 1.43 fold enrichment (6-mer frequency, TF over GST control) | 1.58 fold enrichment (6-mer frequency, TF over GST control) | 1.33 fold enrichment (6-mer frequency, TF over GST control) | 1.73 fold enrichment (6-mer frequency, TF over GST control) | 1.46 fold enrichment (6-mer frequency, TF over GST control) | 1.5 fold enrichment (6-mer frequency, TF over GST control) | 1.7 fold enrichment (6-mer frequency, TF over GST control) | 1.64 fold enrichment (6-mer frequency, TF over GST control) | 1.54 fold enrichment (6-mer frequency, TF over GST control)
3 | CAAACC | 1.16 fold enrichment (6-mer frequency, TF over GST control) | 1.15 fold enrichment (6-mer frequency, TF over GST control) | 1.11 fold enrichment (6-mer frequency, TF over GST control) | 1.16 fold enrichment (6-mer frequency, TF over GST control) | 1.13 fold enrichment (6-mer frequency, TF over GST control) | 1.05 fold enrichment (6-mer frequency, TF over GST control) | 1.15 fold enrichment (6-mer frequency, TF over GST control) | 1.06 fold enrichment (6-mer frequency, TF over GST control) | 1.15 fold enrichment (6-mer frequency, TF over GST control)
4 | CCGCAC | 1.45 fold enrichment (6-mer frequency, TF over GST control) | 1.45 fold enrichment (6-mer frequency, TF over GST control) | 1.5 fold enrichment (6-mer frequency, TF over GST control) | 1.42 fold enrichment (6-mer frequency, TF over GST control) | 1.55 fold enrichment (6-mer frequency, TF over GST control) | 1.5 fold enrichment (6-mer frequency, TF over GST control) | 1.52 fold enrichment (6-mer frequency, TF over GST control) | 1.41 fold enrichment (6-mer frequency, TF over GST control) | 1.52 fold enrichment (6-mer frequency, TF over GST control)
